In PubChem BioAssay:
For some of these results: Entries with a potency or affinity are not part of this list. This is one part of the list. Active and inactive are the calls of the source.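 How the source made its calls, unless noted: active means primary screen hit whose fluorescence ratio, in both repeats, exceeds the weak agonist control mean by 3 SD; inactive means the rest.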

Experiments:
[1] = test system: TRPC4 beta (transient receptor potential cation channel C4), mouse; assay: TRPC4 cation channel opening, retest – cell-based, Fluo4 calcium, HEK293 TRPC4beta/mu-opioid, duplicates, 10 µM, confirmation (AID 2426;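 active means fluorescence ratio normalized to control raised more than 50% in primary screen plus both repeat runs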;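 further: percent rise of integrated ratio over buffer wells lacking compound which define 0%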); conditions: Fluo4 calcium fluorescence, at 10 µM; active compounds read high
[2] = test system: transient receptor potential cation channel C4 beta (TRPC4), mouse; assay: TRPC4 cation channel opening, second retest – cell-based, second round, Fluo4, HEK293 TRPC4beta/mu-opioid, 1 µM, confirmation (AID 2461;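 active means primary screen active and over 50% activation in each of two duplicate runs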;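 on activation: 0% = wells without test compound as baseline of integrated fluorescence ratio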); conditions: Fluo4 calcium fluorescence, at 1 µM; active compounds read high
[3] = test system: TRPC4 (transient receptor potential cation channel C4 beta), mouse; assay: potentiation of DAMGO EC20 TRPC4 response – cell-based, second round, Fluo-4, HEK293 TRPC4beta/mu-opioid, 1 µM, confirmation (AID 2554); conditions: DAMGO EC20, Fluo-4 calcium flux, at 1 µM; active compounds read high
[4] = test system: TRPC4 beta (transient receptor potential cation channel C4), mouse; assay: potentiation of DAMGO EC20 TRPC4 response – cell-based, Fluo-4, HEK293 TRPC4beta/mu-opioid, confirmation (AID 2555;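 active means primary screen hit whose calcium fluorescence ratio, in both repeats, exceeds the weak agonist control mean by 3 SD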); conditions: DAMGO EC20, Fluo-4 calcium flux, at 10 µM; active compounds read high
[5] = target: Short transient receptor potential channel 4 (Mus musculus) (UniProt Q9QUQ5); assay: blockers of DAMGO-evoked TRPC4 calcium flux – cell-based, Fluo4, HEK293 TRPC4beta/mu-opioid, confirmation (AID 2636;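 active means calcium signal cut by more than 3 SD below the full-agonist control yet still positive, in both repeats and the earlier primary screen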); conditions: at 10 µM; active compounds read high
[6] = target: Short transient receptor potential channel 4 (Mus musculus) (UniProt Q9QUQ5); assay: blockers of DAMGO-evoked TRPC4 calcium flux – cell-based, second round, Fluo4, HEK293 TRPC4beta/mu-opioid, 1 µM, confirmation (AID 2637;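 active means calcium signal ratio cut to more than 3 SD under the fully stimulated control mean yet still positive, in both repeats and the primary screen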;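 on inhibition: percent of integrated ratio relative to wells lacking test compound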); conditions: at 1 µM; active compounds read high
[7] = target: Short transient receptor potential channel 4 (Mus musculus) (UniProt Q9QUQ5); assay: potentiation of DAMGO-evoked TRPC4 calcium signal – cell-based, HEK293 TRPC4/mu-opioid, Fluo-4 calcium, EC20 DAMGO, dose response (AID 434941;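 active means earlier screen potentiator hit that boosts the TRPC4 ion channel at some dose, with a dose response; inactive means no potentiation, no dose response, or not a prior hit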;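 further: calcium entry triggered by an EC20 dose of DAMGO at the co-expressed mu-opioid receptor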)
[8] = target: Short transient receptor potential channel 4 (Mus musculus) (UniProt Q9QUQ5); assay: block of DAMGO-driven TRPC4 calcium entry – cell-based, HEK293 TRPC4/mu-opioid, Fluo-4 calcium, dose response (AID 434942;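 active means primary screen inhibitor hit that blocks the TRPC4 channel at some tested dose, yielding a dose curve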)
[9] = target: Short transient receptor potential channel 6 (Mus musculus) (UniProt Q61143); assay: TRPC6 blockade by TRPC4 inhibitor hits – cell-based, HEK293, membrane potential dye, duplicate, selectivity assay for TRPC4 inhibitor project, confirmation (AID 434948;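 active means active in primary screen and both duplicates, each dropping signal beyond three positive-control SD with fluorescence still positive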); conditions: HEK293 TRPC6, membrane potential dye fluorescence, at 10 µM; inhibition: active compounds read high, stimulated with maximal-effect acetylcholine unless noted; outcome: stimulated with maximal-effect acetylcholine unless noted
[10] = target: Short transient receptor potential channel 6 (Mus musculus) (UniProt Q61143); assay: TRPC6 opening by TRPC4 activator hits – cell-based, HEK293, membrane potential dye, duplicate, selectivity assay for TRPC4 activator project, confirmation (AID 434950;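 active means membrane potential signal rise above negative control mean plus 3 SD in both duplicates, also active in the earlier TRPC4 screen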;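 on activation: 0% = buffer only wells and 100% = acetylcholine maximal-effect wells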); conditions: HEK293 TRPC6, membrane potential fluorescence, at 10 µM; activation: active compounds read high; outcome: activation
[11] = target: Short transient receptor potential channel 6 (Mus musculus) (UniProt Q61143); assay: positive modulators of mouse TRPC6 channel – HEK293 cells, membrane potential dye, duplicate, selectivity assay for TRPC4 potentiator project, confirmation (AID 434952;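 active means compound raising the membrane signal above positive-control mean plus 3 SD in both repeats, and a primary screen hit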); conditions: HEK293 TRPC6, membrane potential dye fluorescence, at 10 µM; maximal acetylcholine added after compound unless noted
[12] = target: Short transient receptor potential channel 4 (Mus musculus) (UniProt Q9QUQ5); assay: calcium flux activators in TRPC4/5HT1a cells, counter-screen for TRPC4 activator project, cell-based, second counter screen, HEK293 TRPC4/5HT1a, Fluo-4 (AID 434977;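 active means calcium signal rise above buffer-control mean plus 5 SD in both duplicates, and also a hit in the primary screen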;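 on activation: plate controls were assay buffer for no effect and maximal serotonin response for full effect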); conditions: Fluo-4 calcium flux, at 10 µM; active compounds read high
[13] = serotonin-gated TRPC4 signal block – cell-based, second counter screen, HEK293 TRPC4/5HT1a, Fluo-4, counter-screen for TRPC4 inhibitor project, confirmation (AID 434978;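 active means primary screen active whose calcium signal fell more than 3 SD beyond the full-serotonin control mean in both duplicate plates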;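 further: serotonin given first at submaximal then at maximal dose after compound preincubation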); conditions: Fluo-4 calcium flux, at 10 µM; inhibition: active compounds read high, serotonin added to trigger calcium flux unless noted; outcome: serotonin added to trigger calcium flux unless noted
[14] = test system: TRPC4 (mouse), co-expressed with 5HT1a in HEK293; assay: enhancement of serotonin-evoked TRPC4 response – cell-based, second counter screen, HEK293 TRPC4/5HT1a, Fluo-4, counter-screen for TRPC4 potentiator project, confirmation (AID 434979;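 active means signal rise over 3 SD above mean of control wells given weak agonist, in both repeats and first screen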); conditions: Fluo-4 calcium flux, at 10 µM; outcome: serotonin added at its EC20 dose unless noted; potentiation: active compounds read high, serotonin added at its EC20 dose unless noted
[15] = nonspecific calcium rise without TRPC4 – cell-based, HEK293 mu-opioid receptor line, counter-screen for TRPC4 activator project, confirmation (AID 449723;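 active means hit in primary screen, with calcium signal over 5 SD above buffer well mean in both duplicates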;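 further: counter screen cells carry the mu-opioid receptor alone and lack TRPC4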); conditions: HEK293 mu-opioid cells, Fluo-4 calcium fluorescence, at 10 µM; active compounds read high
[16] = nonspecific potentiation of DAMGO calcium response – cell-based, HEK293 mu-opioid receptor line, counter-screen for TRPC4 allosteric potentiator project, confirmation (AID 449724;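 active means calcium signal rise more than 3 SD above the low-dose agonist control mean, in both duplicate plates and the primary screen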); conditions: HEK293 mu-opioid receptor cells, Fluo-4 calcium flux, at 10 µM; compound added before EC20 DAMGO stimulus unless noted
[17] = target: Short transient receptor potential channel 4 (Mus musculus) (UniProt Q9QUQ5); assay: DAMGO-gated TRPC4 membrane potential modulation – cell-based, second specificity screen, HEK293 TRPC4/mu-opioid, selectivity assay for TRPC6 inhibitor project, confirmation (AID 2776;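 active means compounds whose fluorescence signal differed from control wells by over 3 SD, either direction, in both duplicate plates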); conditions: HEK293 TRPC4/MOR, membrane potential dye fluorescence; at 10 µM; active compounds read high; channel activated by saturating DAMGO dose
[18] = test system: transient receptor potential cation channel C4 (TRPC4), mouse; assay: membrane potential change in TRPC4 cells – cell-based, HEK293 TRPC4/mu-opioid, membrane potential dye, selectivity assay for TRPC6 inhibitor project, confirmation (AID 2777;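 active means rise or fall in signal beyond 3 SD of buffer-only wells in both replicate plates, either sign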;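 further: integrated kinetic ratio of fluorescence range over baseline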); conditions: membrane potential fluorescence, at 10 µM
[19] = parental HEK293 depolarization signal interference – cell-based, second counter screen, counter-screen for TRPC6 inhibitor project, confirmation (AID 2779;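 active means membrane potential signal moving either way by over 3 SD of the maximum-effect control, in both duplicate plates, meaning non-specific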); conditions: parental HEK293 membrane potential dye fluorescence; at 10 µM; maximal acetylcholine challenge after compound addition
[20] = nonspecific voltage dye signal in HEK293 – cell-based, parental HEK293, counter-screen for TRPC6 inhibitor project, confirmation (AID 2780;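 active means membrane potential signal shifting up or down by more than 3 SD of buffer-only wells, on both duplicate plates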;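 further: plate controls were buffer EC0 wells for no effect and acetylcholine ECmax wells for full effect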); conditions: parental HEK293 membrane potential dye fluorescence; at 10 µM
[21] = target: Short transient receptor potential channel 6 (Mus musculus) (UniProt Q61143); assay: blockers of TRPC6 cation channel activity – HEK293 cells, membrane potential dye, duplicate, confirmation (AID 488960;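 active means fluorescence ratio falls more than 5 SD below the full-stimulation control mean, in both duplicate runs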;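 further: integrated fluorescence ratio of peak minus minimum over baseline after agonist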); conditions: ACh-evoked depolarization, at 10 µM; active compounds read high
[22] = target: Short transient receptor potential channel 6 (Mus musculus) (UniProt Q61143); assay: mouse TRPC6 channel activators, confirmation, HEK293 cells, membrane potential dye, duplicate (AID 488961;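 active means ratio signal rise beyond 5 SD above unstimulated control wells' mean, seen in both duplicate runs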); conditions: HEK293-TRPC6 membrane potential dye fluorescence, FDSS; at 10 µM
[23] = nonspecific flux increase, KCNQ1-free cells – parental CHO cells, counter-screen for KCNQ1 potentiator project (AID 493006;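 active means duplicate-averaged activation above buffer control mean plus 5 SD of those controls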;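 on activation: fluorescence ratio of max minus min over baseline after K+ and Tl+ depolarization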); conditions: parental CHO-K1 cells, FluxOR thallium flux, at 10 µM; active compounds read high
[24] = target: Potassium voltage-gated channel subfamily KQT member 1 (Homo sapiens) (UniProt P51787); assay: enhancement of KCNQ1 channel thallium flux – FluxOR thallium flux, CHO cells, duplicates, confirmation (AID 493007;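 active means potentiation averaged over duplicate wells exceeding buffer-only control mean by more than 3 SD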;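 on outcome: cells depolarized by a potassium plus thallium sulfate stimulus after compound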;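 on potentiation: 0% = buffer-only wells and 100% = R-L3 activator control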); conditions: KCNQ1 cell line, FluxOR thallium flux fluorescence, at 10 µM; active compounds read high, % of reference activator effect, buffer zero
[25] = target: Potassium voltage-gated channel subfamily KQT member 2 (Rattus norvegicus) (UniProt O88943); assay: KCNQ2 thallium flux enhancement – KCNQ2-CHO-K1 cells, selectivity assay for KCNQ1 potentiator project (AID 493009;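 active means mean duplicate potentiation above the buffer control mean plus 5 SD of buffer wells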;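 further: assay conditions were tuned for KCNQ1 rather than KCNQ2 modulators; signal is max minus min fluorescence divided by baseline after thallium stimulus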); conditions: FluxOR thallium flux fluorescence, at 10 µM; active compounds read high, scaled: buffer 0, activator control 100
[26] = target: Potassium voltage-gated channel subfamily KQT member 1 (Homo sapiens) (UniProt P51787); assay: KCNQ1 activators by electrophysiology – IonWorks patch clamp, KCNQ1-CHO cells, orthogonal assay for KCNQ1 potentiator project, confirmation (AID 493184;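 active means current rise at least 3 SD above the untreated control mean in each of two repeat wells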); conditions: automated patch clamp current, at 10 µM
[27] = target: Potassium voltage-gated channel subfamily E member 1 (Homo sapiens) + Potassium voltage-gated channel subfamily KQT member 1 (Homo sapiens) (UniProt P15382+P51787); assay: KCNQ1-E1 channel activation – thallium flux, CHO-K1 KCNQ1/E1 cells, selectivity assay for KCNQ1 potentiator project, confirmation (AID 493186;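 active means mean duplicate activation above the buffer control mean plus 5 SD of those controls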); conditions: FluxOR thallium flux, at 10 µM
Potassium voltage-gated channel subfamily E member 1 (Homo sapiens) + Potassium voltage-gated channel subfamily KQT member 1 (Homo sapiens), sequence (P51787 whole entry, looked up): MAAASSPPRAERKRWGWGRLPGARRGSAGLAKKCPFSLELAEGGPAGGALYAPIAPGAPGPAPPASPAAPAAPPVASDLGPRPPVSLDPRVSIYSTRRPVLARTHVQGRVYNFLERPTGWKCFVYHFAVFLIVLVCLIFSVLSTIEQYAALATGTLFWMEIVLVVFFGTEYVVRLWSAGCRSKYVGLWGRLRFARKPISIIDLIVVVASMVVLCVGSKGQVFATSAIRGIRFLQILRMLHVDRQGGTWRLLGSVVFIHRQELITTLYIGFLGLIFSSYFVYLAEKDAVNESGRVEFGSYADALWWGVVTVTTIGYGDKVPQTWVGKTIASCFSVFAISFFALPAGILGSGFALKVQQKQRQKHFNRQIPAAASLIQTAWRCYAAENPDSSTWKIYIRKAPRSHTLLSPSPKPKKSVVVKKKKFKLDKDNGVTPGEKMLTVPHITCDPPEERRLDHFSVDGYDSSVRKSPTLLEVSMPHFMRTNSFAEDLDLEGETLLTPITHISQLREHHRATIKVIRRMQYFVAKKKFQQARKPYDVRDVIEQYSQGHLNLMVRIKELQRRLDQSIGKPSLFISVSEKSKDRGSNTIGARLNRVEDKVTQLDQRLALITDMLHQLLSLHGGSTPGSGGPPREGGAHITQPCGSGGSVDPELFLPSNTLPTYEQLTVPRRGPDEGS

Potassium voltage-gated channel subfamily KQT member 1 (Homo sapiens), sequence (P51787 whole entry, looked up): as above
Potassium voltage-gated channel subfamily KQT member 2 (Rattus norvegicus), sequence (O88943 whole entry, looked up): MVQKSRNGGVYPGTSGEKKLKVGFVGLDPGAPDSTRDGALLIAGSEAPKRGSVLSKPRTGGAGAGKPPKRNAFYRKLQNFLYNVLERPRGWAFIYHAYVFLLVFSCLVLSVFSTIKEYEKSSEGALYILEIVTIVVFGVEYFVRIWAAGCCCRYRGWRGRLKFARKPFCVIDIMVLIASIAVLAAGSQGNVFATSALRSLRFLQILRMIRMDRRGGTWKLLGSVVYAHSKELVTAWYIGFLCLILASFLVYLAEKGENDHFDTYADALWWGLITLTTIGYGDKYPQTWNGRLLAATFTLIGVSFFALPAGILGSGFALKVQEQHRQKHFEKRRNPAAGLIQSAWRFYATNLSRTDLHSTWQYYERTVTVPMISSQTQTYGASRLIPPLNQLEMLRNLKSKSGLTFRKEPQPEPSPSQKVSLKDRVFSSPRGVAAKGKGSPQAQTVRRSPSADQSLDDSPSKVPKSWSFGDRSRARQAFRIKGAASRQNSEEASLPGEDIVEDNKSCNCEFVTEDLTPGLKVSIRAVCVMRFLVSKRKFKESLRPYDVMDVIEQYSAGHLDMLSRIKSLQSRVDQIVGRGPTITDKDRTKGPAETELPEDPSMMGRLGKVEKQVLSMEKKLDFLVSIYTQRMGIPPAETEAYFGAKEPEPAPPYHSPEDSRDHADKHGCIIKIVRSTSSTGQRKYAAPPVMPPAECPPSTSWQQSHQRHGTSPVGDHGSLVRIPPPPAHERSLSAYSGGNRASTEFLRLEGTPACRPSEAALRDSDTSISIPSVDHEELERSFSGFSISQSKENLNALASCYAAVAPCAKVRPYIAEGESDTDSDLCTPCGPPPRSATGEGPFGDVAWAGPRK
Short transient receptor potential channel 4 (Mus musculus), sequence (Q9QUQ5 whole entry, looked up): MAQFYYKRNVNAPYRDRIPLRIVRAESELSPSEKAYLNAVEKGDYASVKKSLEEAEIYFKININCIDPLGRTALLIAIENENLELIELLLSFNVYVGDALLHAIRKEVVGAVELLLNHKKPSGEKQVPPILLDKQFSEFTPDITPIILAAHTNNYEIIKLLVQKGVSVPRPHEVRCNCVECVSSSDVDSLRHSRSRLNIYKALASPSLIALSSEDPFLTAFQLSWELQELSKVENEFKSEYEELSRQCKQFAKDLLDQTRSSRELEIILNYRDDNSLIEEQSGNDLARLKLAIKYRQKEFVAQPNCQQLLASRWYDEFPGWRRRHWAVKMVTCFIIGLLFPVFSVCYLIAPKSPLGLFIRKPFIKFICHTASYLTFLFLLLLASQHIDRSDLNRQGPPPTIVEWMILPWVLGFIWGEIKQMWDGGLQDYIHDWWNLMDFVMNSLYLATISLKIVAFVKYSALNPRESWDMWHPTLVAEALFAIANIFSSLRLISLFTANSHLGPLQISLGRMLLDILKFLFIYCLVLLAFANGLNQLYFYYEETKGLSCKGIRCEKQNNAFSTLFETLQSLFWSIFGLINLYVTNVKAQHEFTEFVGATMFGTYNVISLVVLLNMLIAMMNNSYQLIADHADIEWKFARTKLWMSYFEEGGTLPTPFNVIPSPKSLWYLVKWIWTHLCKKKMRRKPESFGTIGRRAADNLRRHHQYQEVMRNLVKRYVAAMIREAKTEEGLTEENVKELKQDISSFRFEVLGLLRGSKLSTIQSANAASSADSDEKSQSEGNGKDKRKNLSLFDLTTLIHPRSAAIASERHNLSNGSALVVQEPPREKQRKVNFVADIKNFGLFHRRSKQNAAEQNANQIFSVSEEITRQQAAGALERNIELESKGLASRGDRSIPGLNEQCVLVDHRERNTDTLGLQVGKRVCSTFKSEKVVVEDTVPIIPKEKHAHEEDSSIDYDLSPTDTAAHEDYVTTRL
Short transient receptor potential channel 6 (Mus musculus), sequence (Q61143 whole entry, looked up): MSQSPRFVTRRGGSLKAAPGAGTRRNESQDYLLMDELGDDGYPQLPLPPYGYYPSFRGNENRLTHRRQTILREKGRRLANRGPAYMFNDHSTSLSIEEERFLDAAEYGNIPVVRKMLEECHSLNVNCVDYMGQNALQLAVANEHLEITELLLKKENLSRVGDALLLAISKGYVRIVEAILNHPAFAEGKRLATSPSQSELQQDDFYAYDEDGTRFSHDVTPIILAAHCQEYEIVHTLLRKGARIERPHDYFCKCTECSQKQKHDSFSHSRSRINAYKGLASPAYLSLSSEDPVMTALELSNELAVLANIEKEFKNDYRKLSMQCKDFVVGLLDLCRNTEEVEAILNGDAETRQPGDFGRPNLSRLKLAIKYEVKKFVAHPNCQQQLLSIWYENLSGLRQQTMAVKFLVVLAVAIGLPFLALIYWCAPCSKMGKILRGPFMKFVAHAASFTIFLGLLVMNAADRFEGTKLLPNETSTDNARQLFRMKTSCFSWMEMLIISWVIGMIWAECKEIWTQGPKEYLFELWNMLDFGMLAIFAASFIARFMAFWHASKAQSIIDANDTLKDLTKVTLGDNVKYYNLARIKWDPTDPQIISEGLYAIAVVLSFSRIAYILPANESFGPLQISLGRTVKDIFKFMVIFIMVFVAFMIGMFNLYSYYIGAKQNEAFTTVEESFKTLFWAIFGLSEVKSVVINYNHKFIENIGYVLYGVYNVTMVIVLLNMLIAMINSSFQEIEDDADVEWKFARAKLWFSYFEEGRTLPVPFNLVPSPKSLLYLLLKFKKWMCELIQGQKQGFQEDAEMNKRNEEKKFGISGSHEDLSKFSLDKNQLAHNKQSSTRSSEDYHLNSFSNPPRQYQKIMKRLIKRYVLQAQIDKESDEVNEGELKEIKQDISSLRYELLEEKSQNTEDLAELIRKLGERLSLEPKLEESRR

CCOC(=O)C1(CCc2ccccc2)CCN(Cc2ccc(NC(C)=O)cc2)CC1
active: activation [1] 83% | activation [2] 90% | activation [10] 41.5%
inactive: outcome [3] | outcome [4] | outcome [5] | outcome [6] | outcome [7] | outcome [8] | outcome [9] | outcome [11] | outcome [12] | outcome [13] | outcome [14] | outcome [15] | outcome [16]

CC(N)Cc1c[nH]c2cc3c(cc12)OCCO3 (configuration not stated)
active: activation [1] 195% | activation [2] 60% | activation [12] 107%
inactive: outcome [3] | outcome [4] | outcome [5] | outcome [6] | outcome [7] | outcome [8] | outcome [9] inactive [setting not given] | outcome [10] | outcome [11] inactive [setting not given] | outcome [13] inactive [setting not given] | outcome [14] inactive [setting not given] | outcome [15] | outcome [16] inactive [setting not given]

NC(N)=N/N=C/c1ccc(N(c2ccccc2)c2ccccc2)cc1
active: activation [1] 60% | activation [12] 48.2% | activation [15] 20.3%
inactive: outcome [2] | outcome [3] | outcome [4] | outcome [5] | outcome [6] | outcome [7] | outcome [8] | outcome [9] | outcome [10] | outcome [11] | outcome [13] | outcome [14] | outcome [16]

CN(C)C1(CNC(=O)Nc2ccc(Cl)c(Cl)c2)CCCCC1
inactive: outcome [3] | outcome [4] | outcome [5] | outcome [6] | outcome [7] | outcome [8] | outcome [9] | outcome [10] | outcome [11] | outcome [13] | outcome [14] | outcome [16]
active: activation [1] 229% | activation [2] 64% | activation [12] 29.4% | activation [15] 42.7%

COc1ccc(C2NCCc3[nH]cnc32)cc1 (configuration not stated)
active: activation [1] 220% | activation [2] 68% | activation [12] 49.5%
inactive: outcome [3] | outcome [4] | outcome [5] | outcome [6] | outcome [7] | outcome [8] | outcome [9] | outcome [10] | outcome [11] | outcome [13] | outcome [14] | outcome [15] | outcome [16]

CCCCCCCCCCCCn1ccc(=N)cc1
inactive: outcome [19] | outcome [22]
active: inhibition [17] 66% | activity change, negative = inhibition [18] -9.73% | membrane potential signal change [20] -166% | inhibition [21] 56.1%

O=[N+]([O-])c1cc2c(cc1CNCCc1ccc3c(c1)OCO3)OCO2
inactive: outcome [2] | outcome [3] | outcome [4] | outcome [7] | outcome [9] inactive [setting not given] | outcome [10] | outcome [11] inactive [setting not given] | outcome [12] | outcome [13] inactive [setting not given] | outcome [14] inactive [setting not given] | outcome [15] | outcome [16] inactive [setting not given]
active: activation [1] 62% | inhibition [5] 91% | inhibition [6] 39%

O=C(CCCN1CCC2(CC1)C(=O)NCN2c1ccccc1)c1ccc(F)cc1
active: activation [1] 193% | activation [10] 39.5% | activation [12] 86.7% | activation [15] 48% | activation [23] 336% | potentiation [24] 55.5% | potentiation [25] 323%
inactive: outcome [2] | outcome [3] | outcome [4] | outcome [5] | outcome [6] | outcome [7] | outcome [8] | outcome [9] | outcome [11] | outcome [13] | outcome [14] | outcome [16] | outcome [26]

Cc1c(Cl)cccc1NC(=S)N1CC2CC(C1)c1cccc(=O)n1C2 (configuration not stated)
inactive: outcome [23] | outcome [24] | outcome [26]

Nc1ncnc2c1ccn2[C@@H]1O[C@H](CO)[C@@H](O)[C@H]1O
inactive: outcome [23] | outcome [24] | outcome [25] | outcome [26]

C/C=C(\C)C(=O)N[C@@H](c1ccccc1)[C@@H](O)C(=O)O[C@H]1C[C@@]2(O)[C@@H](OC(=O)c3ccccc3)C3[C@](C)(C(=O)[C@H](OC(C)=O)C(=C1C)C2(C)C)[C@@H](O)C[C@H]1OC[C@@]31OC(C)=O (some centres not stated)
inactive: outcome [23] | outcome [24] | outcome [25] | outcome [26] | outcome [27]

COc1cccc(CC(=O)N2CCN(Cc3cccc(Cl)c3)CC2)c1
inactive: outcome [23] | outcome [24] | outcome [25] | outcome [26]

C/C1=C\[C@@H](C)C/C=C/[C@H]2[C@@H]3O[C@]3(C)[C@@H](C)[C@H]3[C@H](Cc4c[nH]c5ccccc45)NC(=O)[C@]32C(=O)/C=C/C(=O)[C@@H]1O
active: potentiation [24] 20.5%
inactive: outcome [23] | outcome [25] | outcome [26] | outcome [27]
